Consider 13 molecules from PubChem BioAssay.

Inconclusive results are not listed. Peptide text beside a SMILES is read from it.

The first assay in a line: inhibitors of mitochondrial cytochrome c release, biochemical, purified mitochondria (AID 1603).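 Also: mouse liver mitochondria challenged with calcium chloride; signal normalized to the plate average as 100%.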 The settings on record: stronger effect = lower value.
`CC1CC2C3CCC4=CC(=O)C=CC4(C)[C@@]3(F)C(O)CC2(C)[C@@]1(O)C(=O)CO` (stereo partly drawn): the cytochrome c release ratio is 1.12.

With `NCC1OC(OC2C(N)CC(N)C(OC3OC(CO)C(O)C(N)C3O)C2O)C(N)C(O)C1O` (stereo not drawn), the cytochrome c release ratio was determined as 4.45.

Consider `NCCCCC(N)C(=O)NCC(=O)NC(Cc1cnc[nH]1)C(=O)NC(CCCCN)C(=O)O` (stereo not drawn) (H-KGHK-OH; configuration not given here), for which the cytochrome c release ratio stood at 0.86.

As to `NCC1CCC(N)C(OC2C(N)CC(N)C(OC3OC(CO)C(O)C(N)C3O)C2O)O1` (stereo not drawn), the cytochrome c release ratio is 0.86.

With `O=c1c(O)cc2c(O)oc3c(=O)c(O)cc4c3c2c1CC=4O`, the cytochrome c release ratio amounted to 1.61.

Take `CC(NC(=O)C(NC(=O)OCc1ccccc1)C(C)C)C(=O)NC(CC(=O)O)C(=O)OC(F)F` (stereo not drawn): the cytochrome c release ratio amounted to 0.97.

Consider `CC(=O)N[C@@H](Cc1c[nH]c2ccccc12)C(N)=O`, for which the cytochrome c release ratio is 0.46.

As to `COc1ccc2c(c1OC)C(=O)O[C@H]2[C@@H]1c2ccccc2CCN1C`, the cytochrome c release ratio amounted to 0.71.

For `CC[C@@H](C(=O)C(C)[C@@H](O)[C@H](C)CCc1ccc(C)c(O)c1C(=O)O)C1OC(CC)(C2CC[C@](O)(CC)[C@H](C)O2)C[C@@H]1C` (stereo partly drawn), the cytochrome c release ratio came out at 1.

On to `CCCCC(=O)OC1(C(=O)CO)C(C)CC2C3CCC4=CC(=O)C=CC4(C)[C@@]3(F)[C@@H](O)CC21C` (stereo partly drawn), for which the cytochrome c release ratio was 1.65.

For `CC(=O)C1CCC2C3CC=C4CC(OS(=O)(=O)O)CC[C@]4(C)C3CC[C@]12C` (stereo partly drawn), the cytochrome c release ratio is 1.34.

Regarding `CC[C@@]1(O)C[C@H](OC2CC(N(C)C)C(OC3CC(O)C(OC4CCC(=O)C(C)O4)C(C)O3)C(C)O2)c2c(cc3c(c2O)C(=O)c2c(O)cccc2C3=O)[C@H]1C(=O)OC` (stereo partly drawn), the cytochrome c release ratio worked out at 4.02.

As to `C=C1C(=O)OC2C1CCC1(C)CCC=C(C)C21` (stereo not drawn), the cytochrome c release ratio turned out to be 0.81.

Another assay is described as follows: inhibitors of polyQ protein aggregation (AID 1604). The settings on record: polyglutamine-induced protein aggregation inhibition assay; stronger effect = higher value; tested at 2.5 µM.
In the case of `CC1CC2C3CCC4=CC(=O)C=CC4(C)[C@@]3(F)C(O)CC2(C)[C@@]1(O)C(=O)CO` (stereo partly drawn), the inhibition of aggregation is 59.3%.

In the case of `NCC1OC(OC2C(N)CC(N)C(OC3OC(CO)C(O)C(N)C3O)C2O)C(N)C(O)C1O` (stereo not drawn), the inhibition of aggregation was determined as 8.33%.

`NCCCCC(N)C(=O)NCC(=O)NC(Cc1cnc[nH]1)C(=O)NC(CCCCN)C(=O)O` (stereo not drawn) (H-KGHK-OH; configuration not given here): the inhibition of aggregation was determined as 36%.

For `NCC1CCC(N)C(OC2C(N)CC(N)C(OC3OC(CO)C(O)C(N)C3O)C2O)O1` (stereo not drawn), the inhibition of aggregation was 4.76%.

In the case of `O=c1c(O)cc2c(O)oc3c(=O)c(O)cc4c3c2c1CC=4O`, the inhibition of aggregation came to 25.2%.

As to `CC(NC(=O)C(NC(=O)OCc1ccccc1)C(C)C)C(=O)NC(CC(=O)O)C(=O)OC(F)F` (stereo not drawn), the inhibition of aggregation came out at 0.68%.

Turning to `CC(=O)N[C@@H](Cc1c[nH]c2ccccc12)C(N)=O`, the inhibition of aggregation turned out to be 60.3%.

Turning to `COc1ccc2c(c1OC)C(=O)O[C@H]2[C@@H]1c2ccccc2CCN1C`, the inhibition of aggregation was found to be 72.2%.

For the molecule `CC[C@@H](C(=O)C(C)[C@@H](O)[C@H](C)CCc1ccc(C)c(O)c1C(=O)O)C1OC(CC)(C2CC[C@](O)(CC)[C@H](C)O2)C[C@@H]1C` (stereo partly drawn), the inhibition of aggregation worked out at 74%.

As to `CCCCC(=O)OC1(C(=O)CO)C(C)CC2C3CCC4=CC(=O)C=CC4(C)[C@@]3(F)[C@@H](O)CC21C` (stereo partly drawn), the inhibition of aggregation was 82%.

For `CC(=O)C1CCC2C3CC=C4CC(OS(=O)(=O)O)CC[C@]4(C)C3CC[C@]12C` (stereo partly drawn), the inhibition of aggregation worked out at 37.2%.

As for `CC[C@@]1(O)C[C@H](OC2CC(N(C)C)C(OC3CC(O)C(OC4CCC(=O)C(C)O4)C(C)O3)C(C)O2)c2c(cc3c(c2O)C(=O)c2c(O)cccc2C3=O)[C@H]1C(=O)OC` (stereo partly drawn), the inhibition of aggregation turned out to be 1.96%.

For `C=C1C(=O)OC2C1CCC1(C)CCC=C(C)C21` (stereo not drawn), the inhibition of aggregation is -33.3%.

Another assay is described as follows: protection against mutant huntingtin cytotoxicity, PC12 cells, LDH release (AID 1610). As to conditions: PC12 mutant huntingtin toxicity, final LDH at 4 uM, stronger effect = lower value. A general note: LDH in the medium is a marker of cell lysis.
`CC(NC(=O)C(NC(=O)OCc1ccccc1)C(C)C)C(=O)NC(CC(=O)O)C(=O)OC(F)F` (stereo not drawn) had a normalised LDH release of 0.83.

In the case of `CCCCC(=O)OC1(C(=O)CO)C(C)CC2C3CCC4=CC(=O)C=CC4(C)[C@@]3(F)[C@@H](O)CC21C` (stereo partly drawn), the normalised LDH release is 0.899.

In turn, `CC[C@@]1(O)C[C@H](OC2CC(N(C)C)C(OC3CC(O)C(OC4CCC(=O)C(C)O4)C(C)O3)C(C)O2)c2c(cc3c(c2O)C(=O)c2c(O)cccc2C3=O)[C@H]1C(=O)OC` (stereo partly drawn) registered a normalised LDH release of 0.363.

`C=C1C(=O)OC2C1CCC1(C)CCC=C(C)C21` (stereo not drawn) gave a normalised LDH release of 0.89.

The next assay in a line: enhancers of glutamate uptake in motor neurons, MN-1 cell line (AID 1612).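 Also: tested at 1 µM final; 0% = mean of DMSO vehicle wells on each plate; positive means more glutamate uptake than control and negative means less.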 As to conditions: MN-1 motor neuron cells, stronger effect = higher value.
For the molecule `CC1CC2C3CCC4=CC(=O)C=CC4(C)[C@@]3(F)C(O)CC2(C)[C@@]1(O)C(=O)CO` (stereo partly drawn), the glutamate uptake change is -14.9%.

In the case of `NCC1OC(OC2C(N)CC(N)C(OC3OC(CO)C(O)C(N)C3O)C2O)C(N)C(O)C1O` (stereo not drawn), the glutamate uptake change was -14.8%.

As to `NCCCCC(N)C(=O)NCC(=O)NC(Cc1cnc[nH]1)C(=O)NC(CCCCN)C(=O)O` (stereo not drawn) (H-KGHK-OH; configuration not given here), the glutamate uptake change was found to be 18.4%.

Consider `NCC1CCC(N)C(OC2C(N)CC(N)C(OC3OC(CO)C(O)C(N)C3O)C2O)O1` (stereo not drawn), for which the glutamate uptake change amounted to 14.5%.

Consider `O=c1c(O)cc2c(O)oc3c(=O)c(O)cc4c3c2c1CC=4O`, for which the glutamate uptake change is -0.57%.

For the molecule `CC(NC(=O)C(NC(=O)OCc1ccccc1)C(C)C)C(=O)NC(CC(=O)O)C(=O)OC(F)F` (stereo not drawn), the glutamate uptake change was found to be 2.37%.

With `CC(=O)N[C@@H](Cc1c[nH]c2ccccc12)C(N)=O`, the glutamate uptake change is -9.38%.

On to `COc1ccc2c(c1OC)C(=O)O[C@H]2[C@@H]1c2ccccc2CCN1C`, for which the glutamate uptake change was -0.43%.

For `CC[C@@H](C(=O)C(C)[C@@H](O)[C@H](C)CCc1ccc(C)c(O)c1C(=O)O)C1OC(CC)(C2CC[C@](O)(CC)[C@H](C)O2)C[C@@H]1C` (stereo partly drawn), the glutamate uptake change is -67.2%.

With `CCCCC(=O)OC1(C(=O)CO)C(C)CC2C3CCC4=CC(=O)C=CC4(C)[C@@]3(F)[C@@H](O)CC21C` (stereo partly drawn), the glutamate uptake change worked out at 9.55%.

With `CC(=O)C1CCC2C3CC=C4CC(OS(=O)(=O)O)CC[C@]4(C)C3CC[C@]12C` (stereo partly drawn), the glutamate uptake change came to 48.1%.

Take `CC[C@@]1(O)C[C@H](OC2CC(N(C)C)C(OC3CC(O)C(OC4CCC(=O)C(C)O4)C(C)O3)C(C)O2)c2c(cc3c(c2O)C(=O)c2c(O)cccc2C3=O)[C@H]1C(=O)OC` (stereo partly drawn): the glutamate uptake change worked out at 47.8%.

Regarding `C=C1C(=O)OC2C1CCC1(C)CCC=C(C)C21` (stereo not drawn), the glutamate uptake change was 0.76%.
